# PubChem BioAssay (Tox21)
# Results filed as inconclusive are left out. A call without a number means that no potency is given here. Values without a mark were called inactive. Calls of active or inactive are those of the source. Unless noted, calls follow the shape of the dose curve; as a rule, active = well fitted curve in the direction sought with a large enough effect in the repeat runs; inconclusive = weak or mixed curves; inactive = no such curve, though single readings can be large; an effect the other way counts as inactive or inconclusive.
# Columns and labels:
# [1] = qHTS assay to identify small molecule agonists of the vitamin D receptor (VDR) signaling pathway - cell viability counter screen (AID 743224); also: series mostly up to about 63 µM; nearly all actives have a fitted effect of over 50% in size
# Summary of the method: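 VDR-bla cell line, quantitative HTS format; 16 h compound incubation (37C, 5% CO2); ATP-based CellTiter-Glo luminescence measured in the reporter assay wells.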
# [2] = qHTS assay to identify small molecule antagonists of the vitamin D receptor (VDR) signaling pathway - cell viability counter screen (AID 743225); also: nearly all actives have a fitted effect of over 50% in size
# Summary of the method: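 Cytotoxicity counter screen read by CellTiter-Glo luminescence (30 min, room temperature) in the same wells as the VDR-bla antagonist readout. HEK 293T VDR-UAS-bla cells had 16 h at 37C with compound and 3 nM (final) 1-alpha,25-dihydroxyvitamin D3, then 2 h with FRET substrate.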
# [3] = qHTS assay to identify small molecule agonists of the NFkB signaling pathway - cell viability counter screen (AID 1159515; calls by dose curve; also: series mostly up to about 61 µM; nearly all actives have a fitted effect of over 55% in size)
# Summary of the method: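 Viability in NFkB-bla ME-180 cells was measured by CellTiter-Glo luminescence, 30 min room temperature, in wells already treated 5 hr with compounds and read for reporter FRET.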
# [4] = qHTS assay to identify small molecule agonists of the endoplasmic reticulum stress response signaling pathway (AID 1159516; active = well fitted activation curve with a large enough effect in the signal ratio in the repeat runs, not every such curve was filed as active; the % refers to the signal ratio)
# Summary of the method: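 ER stress element reporter (bla) in HeLa. 1,500 cells/well, overnight attachment; 5 hr compound; 2 hr RT substrate; dual-emission fluorescence.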
# [5] = qHTS assay to identify small molecule agonists of the endoplasmic reticulum stress response signaling pathway - cell viability counter screen (AID 1159517; calls by dose curve;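 also: HeLa cells carrying an ER stress response element beta-lactamase reporter; series mostly up to about 61 µM; nearly all actives have a fitted effect of over 50% in size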)
# Summary of the method: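 Luminescence readout: CellTiter-Glo, 30 min RT, same wells as the ESRE-bla reporter read. HeLa ESRE-bla, 1,500 cells/well, o/n 37 C; cpd 5 hr 37 C/5% CO2.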
# [6] = molecular target: Nuclear receptor ROR-gamma (Homo sapiens) (UniProt P51449); assay: qHTS assay to identify small molecule antagonists of the retinoid-related orphan receptor gamma (ROR-gamma) signaling pathway (AID 1159521; also: top concentration of the series differs between compounds; nearly all actives have a fitted effect of over 50% in size)
# Summary of the method: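 Antagonist read-out: drop in luminescence (ONE-Glo) from an RORE-LUC reporter in CHO cells with doxycycline-inducible ROR-gamma; 2 hr compound pretreatment, 1 uM doxycycline, 16 hr incubation at 37 C.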
# [7] = qHTS assay to identify small molecule agonists of the AP-1 signaling pathway - cell viability counter screen (AID 1159525; calls by dose curve; also: nearly all actives have a fitted effect of over 55% in size)
# Summary of the method: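 ME-180 AP-1-bla, 2500 cells/well, Opti-MEM + 0.5% dialyzed FBS; overnight 37 °C; cpd 15-pt titration, 5 h 37 °C; CellTiter-Glo 30 min RT; luminescence read; normalised to TOAB and DMSO controls.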
# [8] = molecular target: Retinoic acid receptor RXR-alpha (Homo sapiens) (UniProt P19793); assay: qHTS assay to identify small molecule agonists of the RXR signaling pathway (AID 1159527; calls by dose curve; also: nearly all actives have a fitted effect of over 35% in size)
# Retinoic acid receptor RXR-alpha (Homo sapiens), sequence (P19793 whole entry, looked up): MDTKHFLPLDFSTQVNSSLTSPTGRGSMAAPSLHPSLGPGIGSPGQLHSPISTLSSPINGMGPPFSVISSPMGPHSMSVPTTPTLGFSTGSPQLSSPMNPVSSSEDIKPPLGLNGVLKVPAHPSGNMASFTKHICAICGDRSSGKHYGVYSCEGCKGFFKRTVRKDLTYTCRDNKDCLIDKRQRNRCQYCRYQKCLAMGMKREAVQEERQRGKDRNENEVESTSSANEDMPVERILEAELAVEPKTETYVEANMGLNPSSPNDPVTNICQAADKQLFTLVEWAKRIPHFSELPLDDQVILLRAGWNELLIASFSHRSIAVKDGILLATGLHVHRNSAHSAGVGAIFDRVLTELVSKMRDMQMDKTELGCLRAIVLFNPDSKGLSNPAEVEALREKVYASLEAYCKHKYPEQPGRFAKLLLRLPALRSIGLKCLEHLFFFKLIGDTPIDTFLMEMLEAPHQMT
# Summary of the method: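 Agonist-mode beta-lactamase reporter assay: HEK 293T RXR-alpha-UAS-bla cells treated 16 hr at 37 C with compounds, 9-cis retinoic acid as positive control. LiveBLAzer FRET substrate, 405 nm excitation, 460/530 nm emission.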
# [9] = qHTS assay to identify small molecule agonists of the RXR signaling pathway - cell viability counter screen (AID 1159529)
# Summary of the method: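 CellTiter-Glo luminescence gave viability in the wells also read for beta-lactamase. Cells (RXR-alpha-UAS-bla HEK 293T, 2% charcoal-stripped FBS medium) had 5 hr plating, then 16 hr compound exposure at 37 C; tetraoctyl ammonium bromide served as positive control.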
# [10] = qHTS assay to identify small molecule antagonists of the estrogen related receptor (ERR) signaling pathway from Tox21 library - cell viability counter screen (AID 1224834); also: nearly all actives have a fitted effect of over 30% in size
# Summary of the method: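 Viability readout (CellTiter-Fluor fluorescence, 30 min at 37 C) multiplexed with the ERR assay; cells treated 17.5 h at 37 C with compounds delivered in DMSO.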
# [11] = qHTS assay to identify small molecule antagonists of the retinoid-related orphan receptor gamma (ROR-gamma) signaling pathway - cell viability counter screen (AID 1159520); also: nearly all actives have a fitted effect of over 50% in size; also: potency is read from the fitted curve at half-maximal effect
# Summary of the method: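 Tet-on ROR gamma CHO cells (1,000/well) were plated 4 hr, given compounds in DMSO for 2 hr at 37 C, then induced with 1 uM final doxycycline for 16 hr. Viability was read as ATP by CellTiter-Glo luminescence after 30 min.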
# [12] = qHTS assay to identify small molecule agonists of the AP-1 signaling pathway (AID 1159526; calls by dose curve)
# [13] = qHTS assay to identify small molecule antagonists of the retinoid acid receptor (RAR) signaling pathway - cell viability counter screen (AID 1159551); also: nearly all actives have a fitted effect of over 35% in size
# Summary of the method: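 Following overnight attachment, C3RL4 reporter cells received DMSO-dissolved compounds and then retinol (1 uM final). Six hours later at 37 C, ATP content was measured by CellTiter-Glo luminescence.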
# [14] = qHTS assay to identify small molecule antagonists of the retinoic acid receptor (RAR) signaling pathway (AID 1159552; also: nearly all actives have a fitted effect of over 50% in size)
# Summary of the method: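 Luminescent RARE reporter read-out in C3RL4 cells: 6 hr co-treatment at 37 C of test compounds with retinol at 1 uM final. Cells plated overnight beforehand; luciferase reagent incubated 30 min at room temperature before reading.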
# [15] = qHTS assay to identify small molecule agonists of the retinoic acid receptor (RAR) signaling pathway (AID 1159553)
# Summary of the method: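 Cell line C3RL4, RARE luciferase reporter. Treatment: compounds in DMSO, 6 hr, 37 C, 5% CO2, after overnight plating. Detection: luminescence, 30 min RT after reagent.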
# [16] = qHTS assay to identify small molecule antagonists of the estrogen related receptor (ERR) signaling pathway (AID 1224819)
# Summary of the method: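 LOPAC library screened for antagonism as reduced One-Glo luminescence in ERR reporter cells (2,000/well). Compounds were added after 6 h pre-incubation and left 18 h at 37C; reading followed a 30 min room-temperature reagent step.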
# [17] = qHTS assay to identify small molecule agonists of the estrogen related receptor (ERR) signaling pathway (AID 1224820)
# Summary of the method: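 Quantitative HTS of the LOPAC library used NTP ERR reporter cells treated 18 h at 37 C. Signal is luminescence after One-Glo addition and a 30 min room-temperature incubation.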
# [18] = test system: estrogen-related receptor alpha (ERRalpha) with PGC-1alpha coactivator, human; assay: qHTS assay to identify small molecule antagonists of the estrogen related receptor signaling pathway with the pleiotropic PPARgamma coactivator (PGC) (AID 1224821; calls by dose curve)
# Summary of the method: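 Quantitative HTS for antagonism: PGC/ERR cells received compounds after 6 h attachment and were incubated 18 h at 37 C, with luminescence (One-Glo) as the endpoint.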
# [19] = qHTS assay to identify small molecule agonists of the estrogen related receptor signaling pathway with the pleiotropic PPARgamma coactivator (PGC) (AID 1224823)
# Summary of the method: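 Cell-based luciferase assay in the NTP-supplied PGC/ERR line, 2,000 cells/well; 18 h compound exposure at 37 C, luminescence after One-Glo.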
smiles,measurement,setting,value
C=CC(=O)OCCOC(=O)CCC(=O)O,Potency,[1],inactive
same,Potency,[2],inactive
same,Potency,[3],inactive
same,Potency,[4],inactive
same,outcome,[5],inactive
same,Potency,[6],inactive
same,Potency,[7],inactive
same,Potency,[8],inactive
same,Potency,[9],inactive
same,Potency,[10],inactive
Cc1ccc(C(=O)C(C)CN2CCCCC2)cc1 (stereo not drawn),Potency,[1],inactive
same,Potency,[2],inactive
same,Potency,[3],inactive
same,Potency,[4],inactive
same,outcome,[5],inactive
same,Potency,[11],inactive
same,Potency,[12],inactive
same,Potency,[9],inactive
same,Potency,[13],inactive
same,Potency,[14],inactive
same,Potency,[15],inactive
same,Potency,[10],inactive
CC(=O)N(O)CCCCCNC(=O)CCC(=O)N(O)CCCCCNC(=O)CCC(=O)N(O)CCCCCN,Potency,[1],inactive
same,Potency,[2],inactive
same,Potency,[3],inactive
same,Potency,[4],inactive
same,outcome,[5],inactive
same,Potency,[6],inactive
same,Potency,[7],inactive
same,Potency,[8],inactive
same,Potency,[9],inactive
same,Potency,[13],inactive
same,Potency,[14],inactive
same,Potency,[15],inactive
c1ccc(OCc2ccc(CCCN3CCOCC3)cc2)cc1,Potency,[1],inactive
same,Potency,[2],inactive
same,Potency,[3],inactive
same,Potency,[4],inactive
same,outcome,[5],inactive
same,Potency,[7],inactive
same,Potency,[12],inactive
same,Potency,[9],inactive
same,Potency,[13],inactive
same,Potency,[14],inactive
CC(=O)O[C@H]1C[C@@H]2CC[C@@H]3[C@H](CC[C@@]4(C)[C@H]3C[C@H]([N+]3(C)CCCCC3)[C@@H]4OC(C)=O)[C@@]2(C)C[C@@H]1N1CCCCC1,Potency,[1],inactive
same,Potency,[2],inactive
same,Potency,[3],inactive
same,Potency,[4],inactive
same,outcome,[5],inactive
same,Potency,[6],inactive
same,Potency,[7],inactive
same,Potency,[8],inactive
same,Potency,[9],inactive
same,Potency,[13],inactive
same,Potency,[10],inactive
Nc1cnn([C@@H]2O[C@H](CO)[C@@H](O)[C@H]2O)c(=O)n1,Potency,[1],inactive
same,Potency,[2],inactive
same,Potency,[3],inactive
same,Potency,[4],inactive
same,outcome,[5],inactive
same,Potency,[11],inactive
same,Potency,[12],inactive
same,Potency,[9],inactive
same,Potency,[13],inactive
same,Potency,[14],inactive
same,Potency,[15],inactive
CCCCCCOC(=O)CCC,Potency,[1],inactive
same,Potency,[2],inactive
same,Potency,[3],inactive
same,Potency,[4],inactive
same,outcome,[5],inactive
same,Potency,[11],inactive
same,Potency,[7],inactive
same,Potency,[8],inactive
same,Potency,[9],inactive
same,Potency,[14],inactive
same,Potency,[10],inactive
CN1CCN(C2=Nc3ccccc3Sc3ccc(Cl)cc32)CC1,Potency,[1],inactive
same,Potency,[2],inactive
same,Potency,[3],inactive
same,Potency,[4],inactive
same,outcome,[5],inactive
same,Potency,[6],inactive
same,Potency,[7],inactive
same,Potency,[8],inactive
same,Potency,[9],inactive
same,Potency,[13],inactive
same,Potency,[14],inactive
same,Potency,[15],inactive
same,Potency,[10],inactive
CC(=O)CC(=O)c1ccccc1,Potency,[1],inactive
same,Potency,[2],inactive
same,Potency,[3],inactive
same,Potency,[4],inactive
same,outcome,[5],inactive
same,Potency,[11],inactive
same,Potency,[7],inactive
same,Potency,[9],inactive
same,Potency,[14],inactive
same,Potency,[15],inactive
same,Potency,[10],inactive
Cn1sccc1=O,Potency,[2],inactive
same,Potency,[3],inactive
same,Potency,[4],inactive
same,outcome,[5],inactive
same,Potency,[11],61.1 µM (active)
same,Potency,[7],inactive
same,Potency,[9],inactive
same,Potency,[10],inactive
O=C(C(=O)c1ccc(Br)cc1)c1ccc(Br)cc1,Potency,[1],inactive
same,Potency,[2],inactive
same,Potency,[3],inactive
same,Potency,[4],inactive
same,outcome,[5],inactive
same,"activity, negative = cytotoxicity",[11],-5.42% [at 19 µM]
same,"viability change, negative = cytotoxic",[7],10.5% [at 15.8 µM]
same,activation,[8],-4.31% [at 15.8 µM]
same,"activity change, negative = cytotoxicity",[9],5.23% [at 15.8 µM]
same,"activity, negative = inhibition",[14],45.5% [at 19 µM]
same,Potency,[15],inactive
same,"viability change, negative = cytotoxic",[10],-1.64% [at 19 µM]
Oc1ccc(Cc2ccccc2)cc1,Potency,[1],inactive
same,Potency,[3],inactive
same,Potency,[4],inactive
same,outcome,[5],inactive
same,Potency,[7],inactive
same,Potency,[8],inactive
same,Potency,[13],inactive
same,Potency,[14],inactive
same,Potency,[15],inactive
C=C(C)C(=O)OCCOc1ccccc1,Potency,[2],inactive
same,Potency,[3],inactive
same,Potency,[4],inactive
same,outcome,[5],inactive
same,Potency,[11],inactive
same,Potency,[7],inactive
same,Potency,[8],inactive
same,Potency,[9],inactive
same,Potency,[13],inactive
same,Potency,[14],inactive
same,Potency,[10],inactive
Cc1cccc(OCCOc2cccc(C)c2)c1,Potency,[1],inactive
same,Potency,[3],inactive
same,Potency,[4],inactive
same,outcome,[5],inactive
same,Potency,[6],inactive
same,Potency,[7],inactive
same,Potency,[12],inactive
same,Potency,[9],inactive
same,Potency,[13],inactive
same,Potency,[14],inactive
same,Potency,[10],inactive
CC1=CC(=O)/C(=C(/C)O)C(=O)O1,Potency,[1],inactive
same,Potency,[2],inactive
same,Potency,[3],inactive
same,Potency,[4],inactive
same,outcome,[5],inactive
same,Potency,[6],inactive
same,Potency,[7],inactive
same,Potency,[12],inactive
same,Potency,[9],inactive
same,Potency,[14],inactive
same,Potency,[10],inactive
Nc1ccc(C(=O)N2CC3CC(CN(Cc4ccccc4)C3)C2)cc1,Potency,[1],inactive
same,Potency,[2],inactive
same,Potency,[3],inactive
same,Potency,[4],inactive
same,outcome,[5],inactive
same,Potency,[7],inactive
same,Potency,[12],inactive
same,Potency,[9],inactive
same,Potency,[13],inactive
same,Potency,[14],inactive
same,Potency,[15],inactive
same,Potency,[10],inactive
CCCCOc1cc(C(=O)OCCN(CC)CC)ccc1N,Potency,[1],inactive
same,Potency,[2],inactive
same,Potency,[3],inactive
same,Potency,[4],inactive
same,outcome,[5],inactive
same,Potency,[6],inactive
same,Potency,[7],inactive
same,Potency,[8],inactive
same,Potency,[9],inactive
same,Potency,[13],inactive
same,Potency,[14],inactive
same,Potency,[15],inactive
same,Potency,[10],inactive
CC(C)NCC(O)c1cc(O)cc(O)c1 (stereo not drawn),outcome,[16],inactive
same,outcome,[17],inactive
same,outcome,[18],inactive
same,outcome,[19],inactive
COc1ccc([C@@H]2Sc3ccccc3N(CCN(C)C)C(=O)[C@@H]2OC(C)=O)cc1,outcome,[17],inactive
